HTT cytoprotect: protects HTT-Q103 PC12 cells, measured by ATP. PC12 HTT-Q103 induced, cytoprotection, ATP luminescence, 40 h. actives 0.14% (n = 230,000). Potency, µM (top dose mostly 56.4 µM), for inactives: cytoprotection (ATP increase), hits mostly activators; note: % of control where 0% means no effect; nearly all actives have a fitted effect of over 45% in size
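ATP quantification (ATPlite) reports survival of PC12 cells in which tebufenozide, 100 nM final, switches on Htt exon 1 with 103 glutamines linked to GFP; compounds are titrated.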
KinaseGlo FLuc: blocks Kinase-Glo luciferase, a counter-screen artifact; Q27757; Kinase-Glo luciferase, ATP luminescence, 8 min; Potency, µM (titrated, usually from 38.3 µM), for inactives: at the top dose activity change, negative = inhibition, actives largely listed as inhibitors; actives 0.28% (n = 200,000); AID 1379; note: % is set by controls: 0 for no effect and ±100 for the full control effect; nearly all actives have a fitted effect of over 60% in size
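Recombinant Kinase-Glo luciferase, 10 uM ATP (linear range), luciferin; imidazole pH 7.2 / KCl / MgCl2 / Tween / BSA buffer; 8 min RT; luminescence.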
HttQ103 aggreg: inhibitors of mutant huntingtin aggregate formation in PC12 cells; PC12 HttQ103-GFP aggregates, Acumen cytometry, 40 h; Potency, µM (series often up to 46.1 µM), without a hit: at the top dose activity change, negative = inhibition, usual class: inhibitors; actives 1.1% (n = 220,000); AID 1688; note: % is set by controls: 0 for no effect and ±100 for the full control effect; nearly all actives have a fitted effect of over 60% in size
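Aggregates are detected as GFP objects 1–25 µm with signal 6 STDEV over background in lysates of induced PC12 cells. These carry Huntingtin exon 1 with 103 glutamines fused to GFP under an ecdysone promoter; compounds titrated.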
HPGD inh: inhibitors of human 15-hydroxyprostaglandin dehydrogenase (HPGD); actives 4.3% (n = 150,000); Potency, µM, without a hit: at the top dose activity change, negative = inhibition, actives largely listed as inhibitors; purified HPGD, NADH fluorescence kinetic, PGE2 substrate; P15428; AID 894; active = well fitted inhibition curve with a large enough effect, not every such curve was filed as active; inconclusive = small, poorly fitted or top-dose-only effect, or another doubt; inactive = no such curve, though single readings can be large or run the other way; note: % is set by controls: 0 for no effect and ±100 for the full control effect
Target sequence (P15428 whole entry, looked up): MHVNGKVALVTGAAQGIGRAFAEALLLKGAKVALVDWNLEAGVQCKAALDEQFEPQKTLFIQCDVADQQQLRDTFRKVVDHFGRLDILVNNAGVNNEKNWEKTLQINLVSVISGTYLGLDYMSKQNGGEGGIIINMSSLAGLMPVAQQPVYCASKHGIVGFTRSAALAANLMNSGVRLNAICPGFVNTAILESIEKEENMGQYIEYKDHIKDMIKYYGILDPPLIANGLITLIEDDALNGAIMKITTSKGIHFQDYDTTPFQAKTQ
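NADH formation kinetics: reaction with 30 uM PGE2 and 1 mM NAD+ (final), 20 nM enzyme, Tris-HCl pH 8 with Tween 20, after 15 min compound preincubation at room temperature. Fluorescence change, last versus first of five reads.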
ALDH1A1 inh: ALDH1A1 (human) enzyme inhibition | AID 1030 | Purified ALDH1A1, NADH fluorescence, propionaldehyde substrate | P00352 | actives 7.3% (n = 220,000) | Potency, µM (top dose mostly 75.3 µM), inactives show at the highest dose activity, negative = inhibition, usual class: inhibitors; active = well fitted inhibition curve with a large enough effect, not every such curve was filed as active; inconclusive = small, poorly fitted or top-dose-only effect, or another doubt; inactive = no such curve, though single readings can be large or run the other way;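 note: plate controls were no enzyme wells and a reference inhibitor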
Target sequence (P00352 whole entry, looked up): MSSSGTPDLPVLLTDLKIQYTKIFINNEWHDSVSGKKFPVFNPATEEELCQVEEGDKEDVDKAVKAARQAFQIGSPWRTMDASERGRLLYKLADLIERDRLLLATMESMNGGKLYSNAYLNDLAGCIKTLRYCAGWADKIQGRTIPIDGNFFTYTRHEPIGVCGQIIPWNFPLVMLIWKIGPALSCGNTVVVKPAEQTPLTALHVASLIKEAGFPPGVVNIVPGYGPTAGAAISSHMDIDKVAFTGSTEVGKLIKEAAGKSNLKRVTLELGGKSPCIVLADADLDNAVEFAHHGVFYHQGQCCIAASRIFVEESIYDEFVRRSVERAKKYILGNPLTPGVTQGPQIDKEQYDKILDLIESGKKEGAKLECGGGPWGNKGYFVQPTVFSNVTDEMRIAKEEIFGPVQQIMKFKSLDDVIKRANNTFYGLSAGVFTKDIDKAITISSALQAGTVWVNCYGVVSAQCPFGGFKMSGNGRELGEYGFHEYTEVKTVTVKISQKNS
LMNA splice mod: modulators of lamin A splicing | Potency, µM (titrated, usually from 46.1 µM), without a hit: at the top dose ratio change, negative = inhibition, most hits filed as inhibitors | AID 1487 | actives 0.01% (n = 200,000) | HeLa LMNA splicing GFP/RFP minigene ratio, 48 h; active = well fitted inhibition curve with a large enough effect in the signal ratio, with a control signal flat, not every such curve was filed as active; inconclusive = small, poorly fitted or top-dose-only effect, or effect the other way, or a change in a side signal; the % refers to the signal ratio; note: % is set by controls: 0 for no effect and ±100 for the full control effect
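S3 HeLa stable clones carrying a lamin A-EGFP splicing minigene plus DsRed2 were seeded at 600 cells/well in Opti-MEM with 2% FBS, pin-dosed and incubated 48 h at 37°C. Acumen cytometry (488 nm) gave the GFP/RFP total-intensity ratio.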
Active calls of the source: *; ? = inconclusive; nt = not tested or not shown; [ ] = remark or other dose. Compounds with a hit are over-represented: about 9% of the library has one in this group of screens. Unless noted, calls come from the whole dose curve; as a rule, active = well fitted curve in the direction sought with a large enough effect; inconclusive = small, poorly fitted or top-dose-only effect, or another doubt; inactive = no such curve, though single readings can be large; an effect the other way counts as inactive or inconclusive. Potency is the fitted concentration of half-maximal effect.

SMILES	HTT cytoprotect	KinaseGlo FLuc	HttQ103 aggreg	HPGD inh	ALDH1A1 inh	LMNA splice mod
CN(C)CCCNc1ccc(-c2nn(C)c(=O)c3ccccc23)cc1[N+](=O)[O-]	-32%	0%	6%	nt	5%	nt
CC1(C)CC(=O)c2c(nn(-c3ccccc3)c2-c2ccncc2)C1	?	2%	-30%	-11%	14µM*	-9%
C=CCOc1ccc(CNc2nccs2)cc1OCC	31%[10 µM]	0%	-2%	-19%	?	1%
Cc1ccc(OCCOc2cccc(Br)c2)c([N+](=O)[O-])n1	nt	-1%	13%	?	-7%	?
COC(=O)/C=C1\S/C(=N/N=C/c2ccco2)NC1=O	-32%	0%	1%	nt	-9%	-3%[46 µM]
CCN(CC)C(=O)c1nn(-c2ccccc2)c2c1C1CCC2(C)C1(C)C (stereo not given)	-9%	-2%	-3%	nt	4%	?
CCOC(=O)c1sc(NC(=O)CSc2n[nH]c(-c3ccncc3)n2)c(C#N)c1C	-91%[10 µM]	-4%	7.1µM*	5µM*	35µM*	?
CC1(C)Cc2nc3nc(SCC(=O)NCCc4ccccc4)n(-c4ccccc4)c(=O)c3cc2CO1	?	-2%	?	-14%	2.5µM*	10%
O=c1c2c(nc3n1CCCCC3)-c1ccccc1CC21CCCC1	-4%[10 µM]	5%	?	-14%	0.63µM*	?
COc1ccc2cc3c(N)nn(C(=O)c4cccc([N+](=O)[O-])c4)c3nc2c1	3%[10 µM]	0%	3.5µM*	-20%	-9%	0%
CCOc1ccc(-c2cn3ccccc3n2)cc1[N+](=O)[O-]	-35%[10 µM]	-11%	27%	-7%	?	-7%
Cc1cc(-c2csc(NC(=O)c3ccc(=O)[nH]c3)n2)c(C)n1Cc1ccco1	25%[10 µM]	nt	17%[9.22 µM]	nt	8.9µM*	22%[46 µM]
O=C(CSc1nc2ccsc2c(=O)n1Cc1ccc(C(=O)O)cc1)NCc1ccco1	nt	2%	4%	20µM*	6%	0%
CC(=O)NC(Cc1ccc(F)cc1)C(=O)NC1CCN(c2ncccc2[N+](=O)[O-])CC1 (stereo not given)	-7%	2%	-10%	nt	-1%	-16%[46 µM]
CCCCn1nnc(NC(=O)c2sc3cc(Cl)ccc3c2Cl)n1	-2%	1%	0.63µM*	-26%	?	?
O=C(NC1CCCCC1)N(Cc1ccc(F)cc1)Cc1nc2ccccc2c(=O)[nH]1	-6%	-2%	-2%	-13%	5%	?
Cc1cc(N2CCN(C)CC2)nc2ccc(NC(=O)c3ccccc3F)cc12	-67%	2%	11%	nt	1%	nt
CN(C)Cc1nc2c(c(=O)[nH]1)C1(CCCCC1)Cc1ccccc1-2	-30%	2%	3%	-16%	1%	?
Cc1nc(SCC(=O)NCc2ccco2)c2c3c(sc2n1)CCCC3	-30%	-2%	15%	14µM*	10µM*	6%
CCOC(=O)c1ccccc1NC(=O)CN(c1ccccc1C)S(C)(=O)=O	?	0%	-14%	-12%	-15%	3%
COc1ccc(Nc2nc(N)nc(CSc3nccc(C)n3)n2)cc1	1%	3%	8%	0%	-6%	2%
CC(O)/C=C/C1OC(=O)CC1Nc1ccc(C=O)cc1 (stereo not given)	-3%[10 µM]	nt	-13%[9.22 µM]	nt	0.45µM*	nt
COc1ccc(CCNc2cc(N3CCN(C(=O)c4ccccc4F)CC3)ccc2[N+](=O)[O-])cc1OC	-43%	-1%	4µM*	-23%	2.5µM*	9%
O=C(CN(c1ccccc1)S(=O)(=O)c1ccccc1)NCCSCc1ccco1	-5%	0%	8%	-8%	10µM*	11%
COc1ccc(-n2c(O)c(C=Nc3ccccc3)c3ccccc3c2=O)cc1OC	-21%[10 µM]	nt	0%[9.22 µM]	nt	-3%	?
SMILES	HTT cytoprotect	KinaseGlo FLuc	HttQ103 aggreg	HPGD inh	ALDH1A1 inh	LMNA splice mod
C=CCN=Cc1sc2ccc(OCC)cc2c1O	7%[10 µM]	nt	9%	nt	?	-16%
Cc1ccccc1N/N=C1\CCCNC1=O	-78%	-8%	15%	22µM*	10µM*	-3%
CCOC(=O)C1(CCCc2ccccc2)CCN(C(=O)CCCn2cncn2)CC1	12%[10 µM]	-2%	15%[9.22 µM]	nt	?	9%[46 µM]
COC(=O)C1=C(COc2ccc(C=O)cc2OC)NC(=O)NC1c1cc(C)ccc1C (stereo not given)	24%[10 µM]	-1%	1%	-6%	6.3µM*	-16%
COc1ccccc1-n1c(SCC(=O)N2CCc3ccccc32)nc2c(c1=O)SCC2	-7%[10 µM]	-1%	-14%	-21%	11µM*	?
COc1ccc(S(=O)(=O)N2CCSC2c2ccc(OC)c(OC)c2)cc1 (stereo not given)	-20%	0%	?	-17%	?	?
Cc1ccc(N(CC(=O)Nc2cc(Cl)ccc2Oc2ccccc2)S(C)(=O)=O)cc1C	-1%	0%	-27%	-13%	0%	?
COc1ccc(NC(=O)N(Cc2cc3cc(C)ccc3[nH]c2=O)CC2CCCO2)cc1 (stereo not given)	5%[10 µM]	nt	5%[9.22 µM]	nt	nt	nt
Cc1c(NC(=S)N/C(=N/S(=O)(=O)c2ccccc2)c2ccccc2)c(=O)n(-c2ccccc2)n1C	-7%[10 µM]	nt	10%[9.22 µM]	nt	nt	nt
CC(C)Sc1nnc(NC(=O)CCc2ccccc2)s1	-14%	0%	-22%	nt	-1%	nt
CC(C)(C)c1ccc(S(=O)(=O)NCCc2ccncc2)cc1	-18%	8%	22µM*	-14%	?	?
O=C(NCc1ccco1)c1ccc(C(=O)NCc2ccco2)s1	16%	-4%	-23%	-12%	2%	-9%
CCCCCOc1ccc(CSC(=N)N)cc1[N+](=O)[O-]	-14%	-8%	2%	1%	-4%	?
Cc1ccc(NC(=O)CCNS(=O)(=O)c2cccc3nonc23)cc1Cl	-21%	3%	-10%	nt	?	6%[46 µM]
CCOC(=O)C1=C(N)Oc2c(oc(CO)cc2=O)C1c1ccc(Cl)cc1 (stereo not given)	7%[10 µM]	nt	1%[9.22 µM]	nt	nt	nt
CCN(Cc1ccccc1)S(=O)(=O)c1ccc(C(=O)Nc2nnc(-c3ccccc3OC)o2)cc1	6%[10 µM]	-3%	22µM*	-20%	?	?
Cc1ccc2nc(NC(=S)NC(=O)c3ccc(OC(C)C)cc3)sc2c1	-23%	3%	?	10µM*	19µM*	?
Cc1ccc(OCCN2CCN(c3ncnc4sc(C)c(C)c34)CC2)cc1	-28%	-1%	2.5µM*	-23%	-4%	?
O=C(CSc1nc2ccccc2nc1Cc1ccc(Cl)cc1)N1CCc2ccccc21	nt	nt	nt	nt	nt	-4%[46 µM]
COc1ccccc1N1C[C@@H]2C[C@@H](c3ccco3)N3CCC[C@@]23C1=O	-178%	7%	7.1µM*	nt	?	nt
CCCCN1C(=O)C2C3C=CC(C2C1=O)C1C2C(=O)N(CCCC)C(=O)C2C31 (stereo not given)	13%[10 µM]	4%	-7%	-8%	6%	-1%
